In PubChem BioAssay (NCI) one finds growth data, which are given here for 16 compounds.

Compounds without any hit were thinned out: in the full panel of roughly 83,000, 20% have a hit.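 Results are percent growth after 48 hours of single-concentration exposure. 100 means growth as in untreated cells, lower positive values show inhibition; negative values down to -100 show cell death.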 Values without a mark were called inactive. The source made the active and inactive calls. How the source made its calls: active means growth percent below 10; inactive means the rest.

Holding throughout (experiment): NCI-60 one-dose screen, 48 h (100 = growth as untreated, 0 = no growth, -100 = all killed)
Common to all, as to conditions: 10 µM unless noted

In assay [1] the test system is DU-145 prostate.
Assay [2] relates to K-562 leukemia.
Assay [3] deals with MALME-3M melanoma.
Assay [4] deals with RXF 393 renal.
Assay [5] has as its system SF-268 CNS.
For assay [6], the system named is SF-295 CNS.
The subject of assay [7] is SF-539 CNS.
Assay [8] has as its system UACC-257 melanoma.
The test system of assay [9] is M14 melanoma.
For assay [10], the system named is HCT-15 colon.
Assay [11] deals with HT29 colon.
Assay [12] relates to SNB-75 CNS.
In assay [13] the test system is SNB-19 CNS.
Assay [14] relates to U251 CNS.
Assay [15] relates to PC-3 prostate.
The test system of assay [16] is SK-MEL-5 melanoma.
Assay [17] deals with UACC-62 melanoma.
Assay [18] has as its system SK-MEL-28 melanoma.

On to `N#Cc1ccc(/C=N/NC(=O)c2[nH]c3ccc(Br)cc3c2-c2ccccc2)o1`, for which the growth in [1] was 8.4% (active); in [2], 2.28% (active); in assay [3] it was 22%; in assay [4], -2.8% (active); in assay [5], 17.7%; in assay [6] it was 16%. Besides, the growth in assay [7] is -16.8% (active); in [8], 13.6%; in assay [9], 12.1%; in assay [10], 8.65% (active); in assay [11] it was -15.3% (active); in [12], 5.21% (active). Further, the growth in assay [13] was 34.5%; in [14], 6.89% (active); in [15] it was 13.1%; in assay [16] it was -65.5% (active); in [17], 15.2%; in assay [18] it was 27.4%.
Take `N#Cc1cnn(C(=O)c2ccccc2Br)c1NC(=O)c1ccc(Br)cc1Cl`: the growth is 108% in assay [1]; 105% in assay [2]; 95.8% in assay [3]; 100% in assay [4]; 116% in assay [5]; 94.9% in assay [6]. The growth in [7] was 96.9%; in [8], 98.5%; in assay [9], 101%; in assay [10], 101%; in assay [11], 104%; in assay [12], 106%. In addition, the growth in [13] is 97.2%; in [14], 93.3%; in [15] it was 103%; in [16], 98.6%; in assay [17], 101%; in assay [18], 103%.
With `CSc1ccccc1NC(=O)c1ccc2nnn(/C(C#N)=C/c3ccccn3)c2c1`, the growth was -97.9% (active) in assay [1]; 1.03% (active) in assay [2]; -94.7% (active) in assay [3]; -98.8% (active) in assay [4]; 6.52% (active) in assay [5]; 2.24% (active) in assay [6]. In addition, the growth was -100% (active) in assay [7]; -89.8% (active) in [8]; -93.6% (active) in [9]; -79.9% (active) in assay [10]; -92.1% (active) in assay [11]; 67.9% in [12]. For the same compound, the growth was 0.0552% (active) in assay [13]; -90.9% (active) in assay [14]; -71% (active) in assay [15]; -98.9% (active) in [16]; -98.8% (active) in assay [17]; -99.2% (active) in assay [18].
`COc1cc(-c2cc(-c3cccc(OCC(=O)O)c3)[nH]c(=O)c2C#N)cc(OC)c1OC`: the growth in [1] is 111%; in [2], 89.8%; in assay [3], 95.9%; in assay [4] it was 100%; in assay [5] it was 110%; in assay [6], 97.6%. In addition, the growth in [7] was 93%; in assay [8], 105%; in assay [9] it was 97.6%; in assay [10], 100%; in assay [11], 112%; in assay [12] it was 116%. In addition, the growth was 92.3% in [13]; 113% in [14]; 97.6% in assay [15]; 99.7% in assay [16]; 95.5% in assay [17]; 102% in assay [18].
Take `COc1cccc(-c2c(C#N)c(-c3ccc(Cl)cc3)nc3n[nH]c(-c4ccc(Cl)cc4)c23)c1`: the growth in assay [1] is 58.5%; in [2], 5.73% (active); in assay [3], 59.7%; in assay [4] it was 39.3%; in assay [5] it was 65.9%; in assay [6] it was 64.5%. For the same compound, the growth was 38.1% in [7]; 54.4% in assay [8]; 36.8% in assay [9]; 9.74% (active) in [10]; 27.9% in [11]; 56.3% in assay [12]. In addition, the growth in assay [13] is 68.2%; in assay [14], 48.5%; in assay [15] it was 23.9%; in [16], 30.9%; in [17] it was 61.3%; in assay [18], 73.6%.
As to `CC1=C(C(=O)OCc2ccccc2)C(c2ccc(-n3cncn3)cc2)n2c(nc3ccccc32)N1` (stereo not drawn), the growth in assay [1] was 67.7%; in assay [2] it was 14.3%; in assay [3], 50.9%; in assay [4], 52.2%; in [5], 71.5%; in [6], 19.9%. Besides, the growth was 38.3% in assay [7]; 51.5% in assay [8]; 50.5% in [9]; 33.1% in [10]; 24.7% in [11]; 47.9% in assay [12]. In addition, the growth in assay [13] was 66.9%; in assay [14], 63.4%; in assay [15], 43.3%; in assay [16], 39.7%; in assay [17] it was 16.2%; in [18], 66.5%.
On to `Cc1c(C(=O)NNC(=O)c2ccc(Cl)cc2)nnn1-c1ccc(Br)cc1`, for which the growth is 109% in [1]; 91.3% in [2]; 93.8% in assay [3]; 93.1% in [4]; 108% in [5]; 90.9% in assay [6]. Besides, the growth in assay [7] was 94.2%; in assay [8], 97.7%; in assay [9], 98.8%; in assay [10] it was 98.3%; in [11], 96.4%; in assay [12] it was 90.6%. Besides, the growth in assay [13] was 97%; in assay [14], 112%; in [15], 99.9%; in [16] it was 97.7%; in assay [17] it was 90.5%; in assay [18], 95.7%.
As for `O=C(NNc1ccccc1)n1c(=O)c2ccccc2c(=O)n1-c1ccccc1`, the growth is 104% in assay [1]; 45.8% in assay [2]; 96.5% in [3]; 109% in assay [4]; 92.8% in [5]; 87.2% in [6]. The growth in [7] was 97.5%; in [8], 77.6%; in assay [9], 100%; in [10] it was 91.4%; in assay [11] it was 98.8%; in assay [12], 80.3%. In addition, the growth in assay [13] is 94.6%; in [14], 94.1%; in [15] it was 92.6%; in [16], 101%; in assay [17], 91.2%; in [18], 104%.
In the case of `N#Cc1c(-c2ccc(Br)cc2)nc2n[nH]c(-c3ccc(Br)cc3)c2c1-c1ccc(F)cc1`, the growth in assay [1] was 116%; in assay [2], 76.4%; in assay [3] it was 86.2%; in [4], 102%; in assay [5], 129%; in assay [6], 98.9%. Besides, the growth in [7] was 97.4%; in assay [8], 103%; in assay [9] it was 97.7%; in assay [10], 98.6%; in assay [11] it was 87.9%; in [12], 94.5%. Also, the growth in [13] was 102%; in assay [14], 96.7%; in assay [15], 89%; in assay [16], 95.1%; in [17], 87%; in assay [18], 102%.
Regarding `O=c1c2ccccc2nc(-c2ccccc2)n1/N=C/c1ccc2ccccc2c1`, the growth is 55.8% in assay [1]; 26.7% in [2]; 59% in [3]; 81.2% in [4]; 49.9% in [5]; 46.8% in [6]. Further, the growth is 27.2% in assay [7]; 49.3% in assay [8]; 57.2% in assay [9]; 13.1% in assay [10]; 19.9% in assay [11]; 65.8% in [12]. For the same compound, the growth is 56.8% in assay [13]; 31.2% in assay [14]; 53.4% in assay [15]; 38.5% in [16]; 35.8% in assay [17]; 61.7% in assay [18].
Take `COc1cc(-c2ccc(/C=N/NC(=O)c3[nH]c4ccc(Br)cc4c3-c3ccccc3)o2)cc(OC)c1OC`: the growth was 81.1% in assay [1]; 85.6% in assay [2]; 95.4% in assay [3]; 88.7% in [4]; 59% in [5]; 56.6% in assay [6]. Besides, the growth in [7] was -13.1% (active); in [8] it was 92.1%; in [9], 74.9%; in [10], 69.2%; in [11] it was 96.4%; in assay [12] it was 74.4%. Also, the growth in [13] is 52.4%; in assay [14], 40.6%; in [15] it was 68.8%; in [16], 92.2%; in assay [17], 77.2%; in assay [18], 86.8%.
With `CC(=O)Nc1cccc(Nc2nccc(N[C@@H](C)c3ccccc3)n2)c1`, the growth is 24.8% in [1]; 7.64% (active) in assay [2]; 28.7% in assay [3]; 21.2% in assay [4]; 27.6% in assay [5]; -8.12% (active) in assay [6]. For the same compound, the growth in [7] was 9.09% (active); in assay [8], 40.5%; in [9] it was 22.6%; in assay [10], 7.75% (active); in assay [11], 2.53% (active); in assay [12], 7.86% (active). For the same compound, the growth was 25.6% in assay [13]; 24.4% in assay [14]; 30.5% in assay [15]; -31% (active) in assay [16]; 20.6% in assay [17]; 49.4% in assay [18].
For `COc1ccc2nc(Nc3cccc(NC(=O)c4ccc(CN5CCCN(C)CC5)c(C(F)(F)F)c4)c3)ccc2c1`, the growth was -54.2% (active) in assay [1]; -18.6% (active) in assay [2]; -58.3% (active) in assay [3]; -82.9% (active) in assay [4]; -9.02% (active) in [5]; -53.9% (active) in assay [6]. In addition, the growth in assay [7] was -56.2% (active); in [8] it was -34% (active); in assay [9], -49.4% (active); in assay [10], -64.7% (active); in [11], -69.7% (active); in assay [12] it was -35.3% (active). For the same compound, the growth in [13] was -76.4% (active); in assay [14] it was 1.47% (active); in [15], -57% (active); in [16], -69.2% (active); in assay [17], -61.1% (active); in [18] it was -74.9% (active).
With `O=C1Nc2cc(Cl)ccc2/C1=C/c1cccc(OCc2ccccn2)c1`, the growth in assay [1] is 9.98% (active); in assay [2] it was 4.79% (active); in assay [3] it was 36.4%; in [4], -3.29% (active); in [5], 13.1%; in [6] it was 13.6%. For the same compound, the growth was -48.2% (active) in assay [7]; 44.4% in assay [8]; -9.46% (active) in [9]; 7.16% (active) in [10]; 0.146% (active) in assay [11]; 51.3% in [12]. In addition, the growth was 20.5% in assay [13]; -17.4% (active) in assay [14]; 20.1% in assay [15]; 6.08% (active) in assay [16]; 5.17% (active) in assay [17]; 39.5% in assay [18].
As for `N#Cc1c(-c2cccc3ccccc23)cc(-c2cccc(OCC(=O)O)c2)[nH]c1=O`, the growth in [1] is 105%; in [2], 94.2%; in assay [3], 87.3%; in assay [4], 105%; in [5], 96.6%; in assay [6] it was 101%. For the same compound, the growth in assay [7] is 95.5%; in assay [8] it was 97.8%; in assay [9], 93.6%; in [10] it was 100%; in assay [11], 102%; in assay [12], 73.7%. Moreover, the growth is 97.1% in assay [13]; 103% in [14]; 91.7% in assay [15]; 100% in assay [16]; 90.5% in [17]; 102% in [18].
Turning to `C=C1CC[C@@H]2[C@]3(C)COC(c4cn[nH]c4-c4ccccc4)O[C@@H]3CC[C@@]2(C)[C@@H]1C/C=C1/C(=O)OCC1O` (stereo partly drawn), the growth was 5.39% (active) in [1]; -10.2% (active) in [2]; -81.2% (active) in assay [3]; -59.4% (active) in assay [4]; 36.5% in assay [5]; 50.2% in assay [6]. In addition, the growth in assay [7] was -74.8% (active); in assay [8], 13.5%; in assay [9] it was -17.5% (active); in [10], -81% (active); in [11], -79% (active); in assay [12], 105%. Further, the growth in assay [13] is 45.3%; in assay [14] it was -18.6% (active); in assay [15] it was 33.3%; in assay [16], -77.2% (active); in assay [17], -12.7% (active); in [18] it was -55.2% (active).
